From PubChem BioAssay (NCI)
Compounds without any hit were thinned out: in the full panel of roughly 79,000, 15% have a hit. A number with no mark means an inactive call. The source made the active and inactive calls. Rule as the data show it: active = growth inhibition above about 70%; inactive = the rest.

Key:
[1] = NCI Yeast Anticancer Drug Screen. Data for the rad52 strain (AID 147);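 also: 0% = growth of vehicle-treated control cultures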; conditions: S. cerevisiae rad52 mutant growth inhibition, stronger effect = higher value
Procedure, shortened: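 Vehicle-treated cultures served as the reference for growth inhibition of compound-exposed yeast bearing a DNA repair mutation.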

[2] = NCI Yeast Anticancer Drug Screen. Data for the wt1 strain (AID 149);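 also: 0% = growth of vehicle-treated wt1 cultures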; conditions: S. cerevisiae wt1 strain (SPY 50644) growth inhibition, stronger effect = higher value
Procedure, shortened: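 Yeast wt1 strain exposed to compounds; growth inhibition measured relative to vehicle-treated controls.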

[3] = NCI Yeast Anticancer Drug Screen. Data for the rad50EPP+ strain (AID 151);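 also: 0% = growth of vehicle-treated control cultures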; conditions: S. cerevisiae rad50 mutant strain, stronger effect = higher value
Procedure, shortened: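 In this screen, rad50EPP+ yeast were exposed to compounds. Growth inhibition was scored against vehicle-treated controls.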

[4] = NCI Yeast Anticancer Drug Screen. Data for the mgt1 strain (AID 153); conditions: S. cerevisiae mgt1 mutant growth inhibition, stronger effect = higher value
Procedure, shortened: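 mgt1 strain exposed; growth vs vehicle control recorded as inhibition.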

[5] = NCI Yeast Anticancer Drug Screen. Data for the rad50 strain (AID 155);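 also: 0% = growth of vehicle-only cultures of the same strain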; conditions: S. cerevisiae rad50 strain growth inhibition, stronger effect = higher value
Procedure, shortened: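 Yeast carrying a defined DNA repair defect were exposed to test compounds, and growth was compared with vehicle-treated controls to give percent inhibition.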

[6] = NCI Yeast Anticancer Drug Screen. Data for the mec2-1 strain (AID 157); conditions: S. cerevisiae mec2-1 strain, stronger effect = higher value
Procedure, shortened: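 Vehicle-treated cultures served as reference for growth inhibition of compound-exposed mec2-1 yeast.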

[7] = NCI Yeast Anticancer Drug Screen. Data for the rad14 strain (AID 159);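 also: 0% = growth of vehicle-treated control cultures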; conditions: S. cerevisiae rad14 strain growth inhibition, stronger effect = higher value
Procedure, shortened: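 Yeast cells carrying a defined DNA-repair defect were exposed to compounds, and growth inhibition was calculated relative to vehicle-treated control cultures.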

[8] = NCI Yeast Anticancer Drug Screen. Data for the sgs1 mgt1 strain (AID 161);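 also: 0% = growth of cultures given vehicle only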; conditions: S. cerevisiae sgs1 mgt1 strain, stronger effect = higher value
Procedure, shortened: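 Inhibition of yeast growth, normalised to vehicle-treated controls, is reported for a strain bearing genetic alterations in DNA damage repair.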

[9] = NCI Yeast Anticancer Drug Screen. Data for the CLN2oe strain (AID 163);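 also: 0% = growth of vehicle-only control cultures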; conditions: S. cerevisiae CLN2oe strain, stronger effect = higher value
Procedure, shortened: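 Inhibition relative to vehicle-treated yeast is reported. Cells: strain with genetic alteration in cell-cycle control, grown with compound.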

[10] = NCI Yeast Anticancer Drug Screen. Data for the cln2 rad14 strain (AID 165);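 also: 0% = growth equal to vehicle treated cultures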; conditions: S. cerevisiae cln2 rad14 strain, stronger effect = higher value
Procedure, shortened: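 Each compound was tested on cln2 rad14 yeast. Inhibition of growth was calculated against vehicle-exposed controls.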

[11] = NCI Yeast Anticancer Drug Screen. Data for the bub3 strain (AID 167); conditions: S. cerevisiae bub3 mutant strain, stronger effect = higher value
Procedure, shortened: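 Compounds were applied to a genetically altered yeast strain carrying a cell-cycle control defect. Growth inhibition was scored against vehicle-treated controls.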

[12] = NCI Yeast Anticancer Drug Screen. Data for the wt2 strain (AID 169);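 also: 0% = growth of vehicle-treated yeast cultures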; conditions: S. cerevisiae wt2 strain growth inhibition, stronger effect = higher value
Procedure, shortened: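 Inhibition of yeast growth was determined after compound treatment, normalised to controls receiving only vehicle.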

[13] = NCI Yeast Anticancer Drug Screen. Data for the mlh1 strain (AID 171);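 also: 0% = growth of vehicle-treated control cultures of the same strain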; conditions: S. cerevisiae mlh1 strain growth inhibition, stronger effect = higher value
Procedure, shortened: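 Vehicle-normalised growth inhibition of a repair- or checkpoint-altered yeast strain following compound treatment.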

[14] = NCI Yeast Anticancer Drug Screen. Data for the sgs1 strain (AID 173);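 also: 0% = growth of vehicle-only control cultures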; conditions: S. cerevisiae sgs1 mutant, stronger effect = higher value
Procedure, shortened: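 Screen format: yeast with repair or checkpoint alterations, compound exposure, growth read relative to vehicle.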

[15] = NCI Yeast Anticancer Drug Screen. Data for the mlh1 rad18 strain (AID 175); conditions: S. cerevisiae mlh1 rad18 strain growth inhibition, stronger effect = higher value
Procedure, shortened: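 Vehicle-treated cultures served as the reference for growth inhibition in a yeast strain carrying DNA damage repair alterations exposed to each compound.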

[16] = NCI Yeast Anticancer Drug Screen. Data for the rad18 strain (AID 177); conditions: S. cerevisiae rad18 mutant growth inhibition, stronger effect = higher value
Procedure, shortened: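 Test articles were incubated with altered yeast defective in DNA damage repair. Results are given as inhibition of growth versus vehicle.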

[17] = at 5.0 µM (retest, dose inferred, filed as 0.5)
[18] = at 50.0 µM (retest, dose inferred, filed as 5.0)

## CC(=O)ON=C1C=CC(=C(C#N)c2ccc(Cl)cc2)C=C1
[1]; at 1.2 µM
  growth inhibition: 1%
[1]; at 3.7 µM
  growth inhibition: -1%
[1]; at 11.0 µM
  growth inhibition: 1%
[1]; at 33.0 µM
  growth inhibition: 22%
[1]; at 100.0 µM
  growth inhibition: 69%
[2]; at 1.2 µM
  growth inhibition: 0%
[2]; at 3.7 µM
  growth inhibition: 0%
[2]; at 11.0 µM
  growth inhibition: 4%
[2]; at 33.0 µM
  growth inhibition: 10%
[2]; at 100.0 µM
  growth inhibition: 61%
[3]; at 1.2 µM
  growth inhibition: 19%
[3]; at 3.7 µM
  growth inhibition: 38%
[3]; at 11.0 µM
  growth inhibition: 64%
[3]; at 33.0 µM
  growth inhibition: 91% (active)
[3]; at 100.0 µM
  growth inhibition: 96% (active)
[4]; at 1.2 µM
  growth inhibition: 0%
[4]; at 3.7 µM
  growth inhibition: 2%
[4]; at 11.0 µM
  growth inhibition: 4%
[4]; at 33.0 µM
  growth inhibition: 42%
[4]; at 100.0 µM
  growth inhibition: 77% (active)
[5]; at 1.2 µM
  growth inhibition: 0%
[5]; at 3.7 µM
  growth inhibition: -3%
[5]; [17]
  growth inhibition: 25%
[5]; at 11.0 µM
  growth inhibition: -1%
[5]; at 33.0 µM
  growth inhibition: 9%
[5]; [18]
  growth inhibition: 97% (active)
[5]; at 50.0 µM
  growth inhibition: 99.4% (active)
[5]; at 100.0 µM
  growth inhibition: 59%
[6]; at 1.2 µM
  growth inhibition: -1%
[6]; at 3.7 µM
  growth inhibition: 0%
[6]; [17]
  growth inhibition: 11%
[6]; at 11.0 µM
  growth inhibition: 1%
[6]; at 33.0 µM
  growth inhibition: 19%
[6]; [18]
  growth inhibition: 99% (active)
[6]; at 50.0 µM
  growth inhibition: 99% (active)
[6]; at 100.0 µM
  growth inhibition: 59%
[7]; at 1.2 µM
  growth inhibition: -3%
[7]; at 3.7 µM
  growth inhibition: -4%
[7]; at 11.0 µM
  growth inhibition: -1%
[7]; at 33.0 µM
  growth inhibition: 22%
[7]; at 100.0 µM
  growth inhibition: 98% (active)
[8]; [17]
  growth inhibition: 41%
[8]; [18]
  growth inhibition: 99% (active)
[8]; at 50.0 µM
  growth inhibition: 99.5% (active)
[9]; at 1.2 µM
  growth inhibition: -3%
[9]; at 3.7 µM
  growth inhibition: -8%
[9]; at 11.0 µM
  growth inhibition: -1%
[9]; at 33.0 µM
  growth inhibition: 3%
[9]; at 100.0 µM
  growth inhibition: 56%
[10]; [17]
  growth inhibition: 7%
[10]; [18]
  growth inhibition: 98% (active)
[10]; at 50.0 µM
  growth inhibition: 77.1% (active)
[11]; at 1.2 µM
  growth inhibition: -4%
[11]; at 3.7 µM
  growth inhibition: -4%
[11]; [17]
  growth inhibition: 3%
[11]; at 11.0 µM
  growth inhibition: -5%
[11]; at 33.0 µM
  growth inhibition: 7%
[11]; [18]
  growth inhibition: 75% (active)
[11]; at 50.0 µM
  growth inhibition: 56%
[11]; at 100.0 µM
  growth inhibition: 50%
[12]; at 1.2 µM
  growth inhibition: 1%
[12]; at 3.7 µM
  growth inhibition: 3%
[12]; at 11.0 µM
  growth inhibition: 9%
[12]; at 33.0 µM
  growth inhibition: 52%
[12]; at 100.0 µM
  growth inhibition: 86% (active)
[13]; at 1.2 µM
  growth inhibition: 4%
[13]; at 3.7 µM
  growth inhibition: 3%
[13]; at 11.0 µM
  growth inhibition: 9%
[13]; at 33.0 µM
  growth inhibition: 38%
[13]; at 100.0 µM
  growth inhibition: 74% (active)
[14]; at 1.2 µM
  growth inhibition: 2%
[14]; at 3.7 µM
  growth inhibition: 10%
[14]; at 11.0 µM
  growth inhibition: 16%
[14]; at 33.0 µM
  growth inhibition: 58%
[14]; at 100.0 µM
  growth inhibition: 95% (active)
[15]; [17]
  growth inhibition: 29%
[15]; [18]
  growth inhibition: 97% (active)
[15]; at 50.0 µM
  growth inhibition: 98.5% (active)
[16]; at 1.2 µM
  growth inhibition: 2%
[16]; at 3.7 µM
  growth inhibition: 1%
[16]; at 11.0 µM
  growth inhibition: 2%
[16]; at 33.0 µM
  growth inhibition: 19%
[16]; at 100.0 µM
  growth inhibition: 67%

## O=[N+]([O-])c1cccc2nc3ccccc3c(NCCCn3ccnc3[N+](=O)[O-])c12
[1]; at 1.2 µM
  growth inhibition: 53%
[1]; at 3.7 µM
  growth inhibition: 65%
[1]; at 11.0 µM
  growth inhibition: 86% (active)
[1]; at 33.0 µM
  growth inhibition: 94% (active)
[1]; at 100.0 µM
  growth inhibition: 97% (active)
[2]; at 1.2 µM
  growth inhibition: -6%
[2]; at 3.7 µM
  growth inhibition: 24%
[2]; at 11.0 µM
  growth inhibition: 37%
[2]; at 33.0 µM
  growth inhibition: 64%
[2]; at 100.0 µM
  growth inhibition: 86% (active)
[3]; at 1.2 µM
  growth inhibition: 24%
[3]; at 3.7 µM
  growth inhibition: 37%
[3]; at 11.0 µM
  growth inhibition: 58%
[3]; at 33.0 µM
  growth inhibition: 83% (active)
[3]; at 100.0 µM
  growth inhibition: 90% (active)
[4]; at 1.2 µM
  growth inhibition: 17%
[4]; at 3.7 µM
  growth inhibition: 28%
[4]; at 11.0 µM
  growth inhibition: 38%
[4]; at 33.0 µM
  growth inhibition: 55%
[4]; at 100.0 µM
  growth inhibition: 82% (active)
[5]; at 1.2 µM
  growth inhibition: 23%
[5]; at 3.7 µM
  growth inhibition: 63%
[5]; [17]
  growth inhibition: 24%
[5]; at 11.0 µM
  growth inhibition: 86% (active)
[5]; at 33.0 µM
  growth inhibition: 94% (active)
[5]; [18]
  growth inhibition: 94% (active)
[5]; at 50.0 µM
  growth inhibition: 80% (active)
[5]; at 100.0 µM
  growth inhibition: 96% (active)
[6]; at 1.2 µM
  growth inhibition: 29%
[6]; at 3.7 µM
  growth inhibition: 55%
[6]; [17]
  growth inhibition: 16%
[6]; at 11.0 µM
  growth inhibition: 88% (active)
[6]; at 33.0 µM
  growth inhibition: 96% (active)
[6]; [18]
  growth inhibition: 98% (active)
[6]; at 50.0 µM
  growth inhibition: 87.5% (active)
[6]; at 100.0 µM
  growth inhibition: 97% (active)
[7]; at 1.2 µM
  growth inhibition: 17%
[7]; at 3.7 µM
  growth inhibition: 73% (active)
[7]; at 11.0 µM
  growth inhibition: 95% (active)
[7]; at 33.0 µM
  growth inhibition: 97% (active)
[7]; at 100.0 µM
  growth inhibition: 98% (active)
[8]; [17]
  growth inhibition: 54%
[8]; [18]
  growth inhibition: 94% (active)
[8]; at 50.0 µM
  growth inhibition: 85% (active)
[9]; at 1.2 µM
  growth inhibition: 5%
[9]; at 3.7 µM
  growth inhibition: 27%
[9]; at 11.0 µM
  growth inhibition: 46%
[9]; at 33.0 µM
  growth inhibition: 82% (active)
[9]; at 100.0 µM
  growth inhibition: 92% (active)
[10]; [17]
  growth inhibition: 52%
[10]; [18]
  growth inhibition: 97% (active)
[10]; at 50.0 µM
  growth inhibition: 87.4% (active)
[11]; at 1.2 µM
  growth inhibition: -15%
[11]; at 3.7 µM
  growth inhibition: -12%
[11]; [17]
  growth inhibition: 11%
[11]; at 11.0 µM
  growth inhibition: 11%
[11]; at 33.0 µM
  growth inhibition: 51%
[11]; [18]
  growth inhibition: 78% (active)
[11]; at 50.0 µM
  growth inhibition: 58.4%
[11]; at 100.0 µM
  growth inhibition: 88% (active)
